Results published in PubChem BioAssay AID623911 (Vanderbilt High Throughput Screening Facility, 2012).
Screen size: about 2,100 compounds; about 770 (37%) were called active.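 The calls were made as follows: active = by-eye trace score of 1 for enhancers or -1 for inhibitors, so actives lie on both sides (some results past the limit were not filed as active); inactive = score 0, or 3 fluorescent, or 4 baseline rise.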 The list shows a part of the results.

The compounds below were run against G protein-activated inward rectifier potassium channel 2 (Homo sapiens) + G protein-activated inward rectifier potassium channel 1 (Homo sapiens) (UniProt P48051+P48549) (assay: GIRK1/2 thallium flux modulators, retest, confirmation, cell-based, HEK293 rmGlu8/hGIRK1/2, FluoZin-2 (AID 623911)). Conditions: HEK293 rmGlu8/hGIRK1/2, thallium flux FluoZin-2; actives lie on both sides; glutamate co-added at its EC20 level.
Chain of G protein-activated inward rectifier potassium channel 2 (Homo sapiens) + G protein-activated inward rectifier potassium channel 1 (Homo sapiens) (P48051 whole entry, looked up): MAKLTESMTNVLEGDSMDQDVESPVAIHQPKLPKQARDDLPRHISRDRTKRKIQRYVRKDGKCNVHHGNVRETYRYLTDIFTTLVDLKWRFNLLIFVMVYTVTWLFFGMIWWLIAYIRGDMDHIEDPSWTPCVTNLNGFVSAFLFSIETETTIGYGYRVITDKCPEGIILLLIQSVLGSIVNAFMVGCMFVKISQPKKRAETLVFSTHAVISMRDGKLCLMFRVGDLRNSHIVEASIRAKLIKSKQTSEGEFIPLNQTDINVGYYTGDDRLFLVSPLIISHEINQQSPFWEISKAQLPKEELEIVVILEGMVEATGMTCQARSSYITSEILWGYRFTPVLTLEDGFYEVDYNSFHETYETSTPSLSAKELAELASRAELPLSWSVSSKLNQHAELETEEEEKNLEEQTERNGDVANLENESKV
Chain of G protein-activated inward rectifier potassium channel 2 (Homo sapiens) + G protein-activated inward rectifier potassium channel 1 (Homo sapiens) (P48549 whole entry, looked up): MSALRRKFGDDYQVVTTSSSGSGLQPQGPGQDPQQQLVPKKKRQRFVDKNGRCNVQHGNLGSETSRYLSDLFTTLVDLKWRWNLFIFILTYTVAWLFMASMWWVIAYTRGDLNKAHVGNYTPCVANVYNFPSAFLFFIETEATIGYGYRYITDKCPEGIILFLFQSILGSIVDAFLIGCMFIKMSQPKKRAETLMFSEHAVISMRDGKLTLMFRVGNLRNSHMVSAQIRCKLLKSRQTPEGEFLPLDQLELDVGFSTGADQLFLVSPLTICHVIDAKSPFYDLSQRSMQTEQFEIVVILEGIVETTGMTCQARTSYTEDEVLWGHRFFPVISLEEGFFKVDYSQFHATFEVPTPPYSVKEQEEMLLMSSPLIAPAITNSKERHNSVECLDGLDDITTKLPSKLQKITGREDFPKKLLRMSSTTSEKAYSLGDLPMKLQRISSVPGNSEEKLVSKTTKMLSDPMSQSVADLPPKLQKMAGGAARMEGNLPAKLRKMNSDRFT

Manual score, active:
CCOC(=O)c1c(C)n(C)c2ccc(O)c(CN3CCC(C)CC3)c12 -1
S=c1nc(C2CC2)[nH]c2ccccc12 1
C#CC(CO)N(CCN(Cc1ccccc1)C(C#C)CO)Cc1ccccc1 (stereo unspecified) -1
CC12CCC(C(=O)N(CSC(=S)N/N=C\c3ccccc3O)C1=O)C2(C)C (stereo unspecified) 1
Cc1ccccc1CNC(=O)Nc1cccs1 1
COC(=O)c1ccccc1NC(=S)NC(=O)COc1ccccc1 1
FC(F)Oc1ccccc1NC(=S)Nc1cccc(Cl)c1Cl 1
CN(C)c1nc(OCCNC(=O)COc2ccc(Cl)cc2Cl)nc(N2CCOCC2)n1 -1
CC12CC3(C)CC(C)(C1)CC(C(=O)NC(=S)N1CCOCC1)(C2)C3 1
CC12CC3CC(C)(C1)CC(C(=O)NC(=S)N1CCCCC1)(C3)C2 1
CCCCCCN1C2=NCCN2c2ccccc21 -1
COC(=O)c1ccc(-n2c(C)cc(C(=O)CSc3ccc(NC(C)=O)cc3)c2C)cc1 1
Clc1ccc2c(c1)C(N1CCNCC1)Cc1ccccc1S2 (stereo unspecified) -1
CN(C)Cc1c(O)ccc2occ(C(O)c3ccccc3)c12 (stereo unspecified) -1
CCOc1ccc(Br)cc1/C(C)=N\NC1=NCCN1 -1
O=C(COc1ccccc1Cl)NC(=S)N1CCc2ccccc21 1
CC(Oc1ccc(Cl)cc1)C(=O)NNC(=S)NC(=O)c1ccco1 (stereo unspecified) 1
O=C(CC(=O)c1ccccc1O)c1ccc(F)cc1 1
Cc1cccc(OCC(O)Cn2c(=N)n(CCN3CCCCC3)c3ccccc32)c1 (stereo unspecified) -1
O=C(Nc1nc(=O)c2ccccc2s1)c1ccc(F)cc1 1
Cc1sc2nc(C(C)C)nc(SCC(=O)NCc3ccco3)c2c1C 1

Manual score, inactive:
N#Cc1c(N2CCN(C(=O)c3ccccc3)CC2)nc(-c2ccccc2)c2c1CCCC2 0
Cc1ccc2c(c1)N(CC(=O)N(Cc1ccccn1)Cc1ccco1)C(=O)C(C(C)C)O2 (stereo unspecified) -0.5
Cc1ccc(C(=O)Nc2cnc3ccccn3c2=O)cc1 0
Cc1ccc(C(=O)NC2(C(F)(F)F)N=C3SCCN3C2=O)cc1 (stereo unspecified) 0
CN(C(=O)c1cccnc1)c1nnc(-c2cnccn2)s1 0
CC(C)N(C(=O)CN(C#N)c1nc(N(C)C)nc(N(C)C)n1)c1ccccc1 0
CCC(=O)n1nc(-c2cccnc2)nc1NCc1ccc(OC)cc1 0
N#CC(C#N)=C1C=C2C=C(N3CCCCC3)CCC2CC1 (stereo unspecified) 3
CC(C)(C)OC(=O)COc1cc(O)c2c(=O)cc(-c3ccccc3)oc2c1 0
CN(C)Cc1c(O)c(Cl)cc2c3c(c(=O)oc12)CCCC3 0
Cc1ccc(C)c(NC(=S)c2nc3ccccc3s2)c1 0
Cc1cc(C)nc(N2CCCC(C(=O)NCCc3ccc(F)cc3)C2)n1 (stereo unspecified) 0
Cc1c(C#N)c2ccccc2n1CC(=O)O 0
Cn1nc(C(F)(F)F)c2cc(NC(=O)OCc3ccc(F)cc3)sc21 0
Cc1ccnc(NC(=S)NC(=O)/C=C/c2ccco2)c1 0
CCCc1cc(-c2n[nH]c(=S)n2Cc2ccccc2)cs1 0
O=C(NC(=S)Nc1ccc2oc(-c3cccnc3)nc2c1)c1cccc(Cl)c1 0
Cc1ccc2oc(=O)c3cnn(CC(=O)N4CCc5ccccc5C4)c3c2c1 0
Cc1cnc(NC(=O)CSc2nc3ccccc3c(=O)[nH]2)s1 0
CCn1c(SCc2ccc(Cl)cc2)nnc1-c1ccccc1 0
CC12CC3CC(C)(C1)CC(C(=O)NC(=S)N1CCOCC1)(C3)C2 0.5
O=C(COc1ccc(Cl)cc1Cl)Nc1ccccn1 0
NC(=O)COc1ccc(C2c3c(oc4ccccc4c3=O)C(=O)N2CC2CCCO2)cc1 (stereo unspecified) 0
CCOc1ccc(NC(=O)Cn2nnc(-c3ccccc3F)n2)cc1 0
COc1ccc(C(=O)N2C(=S)NC(=O)/C2=C\c2ccc(C)cc2)cc1 0
CCc1ccc(/C=c2\s/c(=C\C(=O)C(C)(C)C)[nH]c2=O)cc1 0
Nn1c(SC/C=C/c2ccccc2)nnc1-c1ccccn1 0
CCn1c(N)c(C(=O)NCc2ccco2)sc1=S 0
CN1CCN(C(=O)c2sc(=S)n(-c3ccccc3)c2N)CC1 0
O=C(Nc1ccccc1C(=O)O)c1ccc(NC(=O)c2ccc(Br)o2)cc1 -0.5
O=C1Nc2ccccc2C12OCC1(CO2)COC2(OC1)C(=O)Nc1ccccc12 (stereo unspecified) 0
COc1ccccc1NC(=O)c1cc(C(=O)Nc2ccccc2OC)cc(N2C(=O)CCC2=O)c1 0
CC(C)CNC(=S)NC(=O)c1ccccc1Cl 0
CCCOc1ccc(NCC(=O)Nc2ccc(C)cc2C)cc1 0
CCOC(=O)/C(C#N)=C/C1=C(N2CCCC2)CC(C)(C)OC1 0
CN(C)S(=O)(=O)c1ccc(C(=O)Nc2nnc(-c3ccc4c(c3)CCCC4)o2)cc1 0
CC(C)(C)CC(=O)Nc1ccc(C(N)=O)cc1 0
O=C(NNC(=S)Nc1ccccc1)c1cccc(Br)c1 0
COc1ccc(Nc2nc(-c3cccc([N+](=O)[O-])c3)nc3ccccc23)cc1 0
CCOc1ccc(-c2nnc(NC(=O)CCCOc3cccc(C)c3)o2)cc1 0
COCCNC(=O)CCCCCn1c(=S)[nH]c2ccccc2c1=O 0
O=C(NC(=S)Nc1cc([N+](=O)[O-])ccc1Cl)c1ccccc1 0
Cc1[nH]n(-c2ccc(F)cc2)c(=O)c1/C=N/c1sc2c(c1C#N)CCCC2 3
CCOC(=O)C1=C(C)NC2=C(C(=O)C(C(=O)OCC)C(c3cccc(OC)c3)C2)C1c1ccccn1 (stereo unspecified) 0
Cc1sccc1C1C(C#N)=C(N)SC(N)=C1C#N 0
